96 compounds from PubChem BioAssay AID463173 (ICCB-Longwood Screening Facility, Harvard Medical School, 2010) can be followed below.

Screen size: about 52,000 compounds; about 4,300 (8.3%) were called active. The sample as a whole holds a higher share of actives than the screen did. A number with no mark means an inactive call. Cut-off read from the data, not from the text of the source: active = survival mostly below about 52% (no sharp cut-off); inactive = mostly above about 56%.

The subject of this test is DeltatarO mutant. As to the kind of experiment: S. aureus survival, RN4220 and DeltatarO strains – OD600, teichoic acid synthesis inhibitors, primary screen (AID 463173). The following applies: S. aureus RN4220 wild type/DeltatarO growth, OD600, 18 h, active compounds read low, screened at 18.75 µg/mL (by protocol).
Regarding `CC1(C)OC2C(CO)OC(n3ncc(=O)[nH]c3=O)C2O1` (stereo unspecified), the survival is 86%.
For the compound `Cn1cc(S(=O)(=O)N2CCCCCC2)cc1C(=O)N1CCN(c2ccc(F)cc2)CC1`, the survival was 75%.
The value for `Oc1c(C(c2cccc(Cl)c2)N2CCOCC2)sc2nc(-c3ccco3)nn12` (stereo unspecified) was 84%.
In the case of `CCCNC(=O)CSc1nc2nc(C)c(Cc3ccccc3Cl)c(C)n2n1`, the survival was 60%.
Regarding `COc1cc(C2CC(=O)N(c3ccccc3)C3=C2C(=O)OC3)cc(OC)c1OC` (stereo unspecified), the survival is 72%.
The value for `CCOc1ccccc1C(=O)Nc1cc2c(cc1N1CCOCC1)n(C)c(=O)n2C` was 77%; that for `O=C(NCc1cccc(Br)c1)C1CCN(C(=O)c2sccc2-n2cccc2)CC1` was 66%.
The result for `O=C(Cn1ncc2c3ccccc3n(Cc3cccc(Cl)c3)c2c1=O)NCCC1=CCCCC1` reads 90%; that for `Cn1c(=O)c2c([nH]c(=O)n2Cc2ccc(Cl)cc2Cl)n(C)c1=O`, 42% (active); that for `Cc1ccc(N=Cc2ccc(C)o2)cc1`, 98%.
The result for `CCN1C(=C(C#N)C#N)C=Cc2cc(C)ccc21` reads 70%; that for `CCCCNc1nc2c(-c3cccc(Br)c3)nnn2c2ccccc12`, 101%.
Consider `CCc1nn(CCCC(=O)NCc2ccc(OC)c(OC)c2)c(=O)c2cc3occc3n12`, for which the survival was 79%.
The result for `CCOC(=O)c1ccc(NC(=O)C2(S(=O)(=O)c3ccc(Cl)cc3)CC2)cc1` reads 75%; that for `Cc1ccc(C)c(-c2ccc(=O)n(Cc3ccc(F)cc3Cl)n2)c1`, 32% (active); that for `Cc1cccc(NC(=O)C(=O)NCC(c2cccnc2)N2CCc3ccccc32)c1C` (stereo unspecified), 53%.
`CCN(C(=O)c1cc2c(Cl)nc3ccccc3c2s1)c1cccc(Cl)c1`: the survival was 60%.
In the case of `CC(C)(C)OC(=O)N1CCC(c2c(C(=O)NCc3ccccn3)cnn2-c2ccccc2)CC1`, the survival is 101%.
The value for `Cc1ccccc1CS(=O)(=O)c1ncc(Cl)c(C(=O)Nc2nnc(C(C)C)s2)n1` was 30% (active); that for `COc1cccc(/C=N/c2nc3ccccc3n2C)c1O` was 122%; that for `CCOc1ccc(N(Cc2ccccc2)C(=O)c2nc(S(C)(=O)=O)ncc2Cl)cc1` was 24% (active).
The value for `CC(=O)c1ccc(N2C(=O)N(CC(=O)c3ccc(F)cc3)c3ccccc3S2(=O)=O)cc1` was 102%; that for `O=C(CN1C(=O)C2(SCC(=O)N2c2ccccc2)c2ccccc21)NCCc1ccccc1` (stereo unspecified) was 116%; that for `Cc1ccc(Nc2c(-c3ccccc3O)nc3cc(C)ccn23)cc1` was 78%.
In the case of `Cc1ccc(NC(=O)C2CCC(CNS(=O)(=O)c3ccc4c(c3)C(C)(C)C(=O)N4C)CC2)cc1` (stereo unspecified), the survival was 67% (active).
The value for `CS(=O)(=O)N1CCc2cc(C(=O)N3CCN(c4cccc(Cl)c4)CC3)ccc21` was 49%; that for `COC(=O)c1cc2oc3ccccc3c2n1Cc1ccc(C)cc1` was 93%.
In the case of `CCc1ccc(C2CC(=O)N(c3cccc(C(F)(F)F)c3)C3=C2C(=O)OC3)cc1` (stereo unspecified), the survival is 57% (active).
Consider `COC(=O)c1c(NC(=O)c2cc3ccccc3c(=O)o2)sc2c1CCCC2`, for which the survival was 89%.
The result for `Cc1cccc(C)c1NC(=O)CSc1ncc2c(n1)-c1ccc(Cl)cc1N(Cc1ccccc1)S2(=O)=O` reads 0% (active); that for `CCOc1ccc2nc(N3CCCC(C(=O)NCCc4ccc(C)cc4)C3)sc2c1` (stereo unspecified), 64%.
The value for `O=C(NCCc1ccc(Cl)cc1)C(=O)NCC(c1ccco1)S(=O)(=O)c1ccc(Cl)cc1` (stereo unspecified) was 94%.
The result for `Cc1ccc(NC(=O)/C(C#N)=C/c2ccccc2Cl)cc1C` reads 34% (active); that for `Cc1ccccc1Cn1c(CN2CCC(C(=O)NCc3ccc(Cl)cc3)CC2)cc2ccccc21`, 67%.
`Cc1ccccc1OCCn1c(CCNC(=O)C2CCCCC2)nc2ccccc21`: the survival was 77%.
`COc1ccc(-c2nc(SCC(=O)NC3CCCC3)c(-c3ccccc3)[nH]2)cc1OC`: the survival is 65%.
As to `Cc1cc(C)c2c(=O)cc(C(=O)Nc3ccc(S(=O)(=O)Nc4nc(C)cc(C)n4)cc3)oc2c1`, the survival is 103%.
The result for `COCCNC(=O)C1CCN(S(=O)(=O)c2ccc3c(c2)CCCN3C(C)=O)CC1` reads 85%.
`O=C(N=Nc1c(O)[nH]c2ccccc12)C1CC1c1ccccc1` (stereo unspecified): the survival was 35% (active).
The result for `COc1ccc(Cn2ccn(Cc3cccc(C)c3)c(=O)c2=O)cc1` reads 109%; that for `COc1cc(Cl)c(C)cc1NC(=O)c1ccc2c(SCC(=O)O)c3c(nc2c1)CCCC3`, 41% (active).
`c1ccc(N2CCN(Cc3cccn3-c3nnc(N4CCN(C5CCCCC5)CC4)s3)CC2)cc1`: the survival is 76%.
The result for `Cc1ccc(S(=O)(=O)NNC(=S)NCC2CCCO2)cc1` (stereo unspecified) reads 69%; that for `O=C(O)Cc1ccc(NC2(c3ccccc3)C(=O)c3ccccc3C2=O)cc1`, 73%.
Turning to `COc1ccc(N2CC(NC(=O)CCCc3ccccc3)CC2=O)cc1` (stereo unspecified), the survival was 32% (active).
The result for `COc1cccc(C(=O)NC(=S)NCc2ccco2)c1` reads 93%; that for `CCOC(=O)c1ccc(NC(=O)c2ccc(-c3cccc(Cl)c3C)o2)cc1`, 37% (active).
In the case of `COC(=O)c1cnc(N2CCN(c3ccc(OC)cc3)CC2)c2ccccc12`, the survival was 62%.
With `CCC(=O)N1CCc2cc(S(=O)(=O)NC(CC(C)C)C(=O)Nc3ccc(CC)cc3)ccc21` (stereo unspecified), the survival was 60% (active).
Consider `Cc1oc(-c2ccc(Cl)cc2)nc1CN1CCC(C(=O)NCCCN2CCN(c3cccc(Cl)c3)CC2)CC1`, for which the survival was 42% (active).
The result for `CCN(CCCNC(=O)CN1N=C(c2ccccc2)CCC1=O)c1cccc(C)c1` reads 124%; that for `CCOC(=O)c1ccc(NC(=O)c2sc3ccccc3c2Cl)cc1`, 67%.
The value for `Cc1ccc(NCc2cccn2-c2nnc(N3CCCCCC3)s2)cc1` was 78%; that for `Cc1nc2c(C(=O)NCCc3ccc(Cl)cc3)c[nH]n2c(=O)c1Cc1ccccc1F` was -12% (active); that for `COc1cccc(C(=O)Nc2ccc3nc(SCc4ccc(C)cc4)sc3c2)c1` was 64%.
In the case of `CCOC(=O)c1c(S(=O)(=O)NCC(=O)N2CCN(c3cccc(Cl)c3)CC2)c(C)n(C)c1C`, the survival is 86%.
In the case of `COC(=O)c1ccc(NC(=O)CC2C(=O)N(c3ccc(Cl)cc3)C(=O)N2Cc2ccco2)cc1` (stereo unspecified), the survival is 37% (active).
The result for `Cc1nc2ccc(S(=O)(=O)NCC(=O)Nc3ccc(F)cc3F)cc2s1` reads 120%; that for `CC(C)c1ccc(S(=O)(=O)Nc2cc3c(cc2NCc2ccccc2)n(C)c(=O)n3C)cc1`, 39% (active); that for `CCC(=O)Oc1c(Sc2ccc(C)cc2)c(C)nn1-c1ccccc1`, 71%.
In the case of `O=C(c1ccco1)c1cn(CCOc2ccc(Cl)cc2)c2ccccc12`, the survival is 78%.
For the compound `CCOc1ccc(C(=O)Nc2ccc(-c3nc4cc(CC)ccc4o3)cc2)cc1`, the survival is 61%.
The value for `COc1ccc(-n2c(-c3ccc(C)cc3)cc3c2CC(C)(C)CC3=O)c(OC)c1` was 101%; that for `Cc1ccc(Cl)cc1Nc1nn2c(=O)c3ccc(C(=O)N4CCCC(C)C4)cc3nc2s1` (stereo unspecified) was 73%; that for `CCC(=O)Nc1nnc(C(C)(C)C)s1` was 51% (active).
Regarding `Cc1ccc(NC(=O)CSCc2cc(=O)c3ccccc3[nH]2)c(C)c1`, the survival is 116%.
Consider `Cc1ccc2nc(N(Cc3cccnc3)C(=O)c3ccc4c(c3)OCCO4)sc2c1`, for which the survival was 70%.
The value for `Cc1ccc(CNC(=O)CN(c2cc(C)cc(C)c2)S(=O)(=O)c2c(C)[nH]c(=O)[nH]c2=O)cc1` was 91%.
The value for `COc1ccc(-n2nc3c(N4CCC(C(=O)NCCc5ccccc5)CC4)nnc(C)c3c2C)cc1` was 85%; that for `CCS(=O)(=O)c1ncc(N(Cc2ccco2)Cc2sccc2C)c(C(=O)Nc2cc(C)ccc2C)n1` was 106%; that for `Cc1ccc(NC(=O)[C@@H](c2ccccc2)N2Cc3ccccc3C2=O)cc1` was 71%.
The value for `Cc1oc(-c2ccc(Cl)cc2)nc1Cn1c(=O)cc(-c2ccccc2)c2c(C)nn(C)c21` was 88%; that for `CCc1ccc(C(=O)c2cn(CC(=O)NCc3ccc(C)cc3)c3nc(C)ccc3c2=O)cc1` was 98%.
Consider `CCc1ccc(CNc2nc3nc(C)c(Cc4ccccc4)c(=O)n3[nH]2)cc1`, for which the survival is 80%.
The result for `COc1ccccc1N1CCN(C(=O)c2cc3c(=O)oc4ccccc4c3s2)CC1` reads 169%.
The value for `CCCNC(=O)c1ccc(Cn2c(SCC(=O)NC(C)C)nc3ccccc3c2=O)cc1` was 102%; that for `Cc1ccc(C)c(S(=O)(=O)c2cn(C)c3cc(N4CCCCC4C)c(F)cc3c2=O)c1` (stereo unspecified) was 86%.
The value for `CCOC(=O)C1CCCN(C(=O)c2ccc3c(c2)sc2nc(-c4cccc(OC)c4)cn23)C1` (stereo unspecified) was 77%; that for `COc1ccccc1NC(=O)N1CCN(Cc2nc3ccc(C)cc3o2)CC1` was 84%.
`CC(C)c1ccccc1NC(=O)CSc1nnc(COc2ccccc2Cl)o1`: the survival is 99%.
The result for `O=S(=O)(c1ccc(C2CCCCC2)cc1)N1CCN(c2cc(Cl)ccc2Cl)CC1` reads 72%.
The value for `CNC(=O)c1c[nH]c2ccc(S(=O)(=O)Nc3cccc(Cl)c3C)cc2c1=O` was 91%; that for `CCOC(=O)c1ccc(NC(=O)c2c(NCc3cccs3)sc3c2CCCC3)cc1` was 78%; that for `O=C(COc1ccccc1F)Nc1ccc2nc(SCC(=O)N3CCOCC3)sc2c1` was 79%.
In the case of `CCOC(=O)c1cc(-c2ccccc2)n(CCC(=O)NCCc2ccccc2)c1C`, the survival was 0% (active).
The result for `Cc1cccc(-n2ncc3c(N4CCCC(C)C4)ncnc32)c1` (stereo unspecified) reads 84%.
The value for `CCN1CCN(C(c2cccc(F)c2)c2c(O)cc(C)n(CCOC)c2=O)CC1` (stereo unspecified) was 73%; that for `CC1=C(C(=O)Nc2ccccc2C)C(c2ccccc2O)NC(=S)N1` (stereo unspecified) was 103%; that for `Cc1ccc(Nc2cc(C(=O)NCc3cccs3)c3ccccc3n2)c(C)c1` was 72%.
The value for `CC(C)CN(CCNC(=O)c1cc(=O)[nH]c2ccc(S(=O)(=O)N3CCCCCC3)cc12)CC(C)C` was 86%; that for `CCOC(=O)c1cc2oc(C)cc2n1CC(=O)N(C)C1CCCCC1` was 92%.
Consider `CCCCN1CC(c2nc3ccccc3n2CCCCOc2cc(C)cc(C)c2)CC1=O` (stereo unspecified), for which the survival was 33% (active).
`Cc1c(CNC2CCCCC2)c(C(=O)O)c(C)n1Cc1ccc(F)cc1`: the survival is 85%.
The value for `O=S(=O)(c1ccc(F)cc1)N(Cc1nc(-c2ccc(Cl)cc2)no1)C1CCCCC1` was 76%; that for `Cc1nc(-c2ccc(S(=O)(=O)Nc3ccc(OC(F)(F)F)cc3)cc2)co1` was 78%.
The result for `Cc1ccc(-n2nc(C(=O)N3CCN(c4ccccc4F)CC3)c3c4ccccc4n(C)c3c2=O)cc1` reads 88%.
